Data taken from PubChem BioAssay AID1159580 (chemical genetic matrix, 2015).
The campaign covered roughly 5,500 compounds. About 2,000 (36%) were called active. Not shown: some 18% with an inconclusive outcome. No stated cut-off is given here; in the data, active means normalized growth mostly below about 0.91 (no sharp cut-off); inconclusive means no clear call, values can overlap the other calls; inactive means mostly above about 0.92. Some of the results follow.

Assay: chemical genetic growth profiling, strain panel (AID 1159580);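 further: tested at 20 µM; growth read once vehicle control cultures reached saturation at 30 °C; 1 = growth at the plate median or of vehicle wells; lower values mean less growth of the strain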
Conditions: growth OD

Measured: normalized growth

CC(=O)[O][Hg][c]1ccccc1
active: S. cerevisiae deletion strains, locus YJR066W, strain TOR1, active compounds read low 0.00688 | S. cerevisiae deletion strains, locus YJR075W, strain HOC1, active compounds read low 0.0645 | S. cerevisiae deletion strains, locus YKL009W, strain mrt4, active compounds read low 0.0761 | S. cerevisiae deletion strains, locus YKL068W, active compounds read low 0.0552 | S. cerevisiae deletion strains, locus YKL085W, strain MDH1 (second series), active compounds read low 0.0536 | S. cerevisiae deletion strains, locus YKL085W, strain MDH1, active compounds read low 0.0536 | S. cerevisiae deletion strains, locus YKL160W, strain elf1, active compounds read low 0.0629 | S. cerevisiae deletion strains, locus YKL190W, strain CNB1, active compounds read low 0.0488 | S. cerevisiae deletion strains, locus YKR001C, strain vps1, active compounds read low 0.0636 | S. cerevisiae deletion strains, locus YKR026C, strain gcn3, active compounds read low 0.0658 | S. cerevisiae deletion strains, locus YKR091W, strain srl3, active compounds read low 0.0596 | S. cerevisiae deletion strains, locus YLL001W, strain dnm1, active compounds read low 0.0611 | S. cerevisiae deletion strains, locus YLL026W, active compounds read low 0.0582 | S. cerevisiae deletion strains, locus YLL041C, strain sdh2, active compounds read low 0.0595 | S. cerevisiae deletion strains, locus YLR027C, strain aat2, active compounds read low 0.0573 | S. cerevisiae deletion strains, locus YLR039C, strain RIC1, active compounds read low 0.0904 | S. cerevisiae deletion strains, locus YLR058C, strain SHM2, active compounds read low 0.0508 | S. cerevisiae deletion strains, locus YLR102C, strain apc9, active compounds read low 0.0618 | S. cerevisiae deletion strains, locus YLR113W, strain HOG1, active compounds read low 0.158 | S. cerevisiae deletion strains, locus YLR221C, strain rsa3, active compounds read low 0.0629 | S. cerevisiae deletion strains, locus YLR258W, strain gsy2, active compounds read low 0.0604 | S. cerevisiae deletion strains, locus YLR262C, strain YPT6 (second series), active compounds read low 0.0742 | S. cerevisiae deletion strains, locus YLR262C, strain YPT6, active compounds read low 0.103 | S. cerevisiae deletion strains, locus YLR268W, strain sec22, active compounds read low 0.0681 | S. cerevisiae deletion strains, locus YLR320W, strain mms22, active compounds read low 0.0826 | S. cerevisiae deletion strains, locus YLR330W, strain CHS5, active compounds read low 0.0544 | S. cerevisiae deletion strains, locus YLR342W, strain FKS1 (second series), active compounds read low 0.0755 | S. cerevisiae deletion strains, locus YLR342W, strain FKS1, active compounds read low 0.0633 | S. cerevisiae deletion strains, locus YLR357W, strain rsc2, active compounds read low 0.127 | S. cerevisiae deletion strains, locus YLR370C, strain arc18, active compounds read low 0.0626 | S. cerevisiae deletion strains, locus YLR371W, strain rom2, active compounds read low 0.0637 | S. cerevisiae deletion strains, locus YLR384C, strain iki3, active compounds read low 0.0624 | S. cerevisiae deletion strains, locus YLR418C, strain cdc73, active compounds read low 0.0951 | S. cerevisiae deletion strains, locus YML016C, strain PPZ1, active compounds read low 0.0524 | S. cerevisiae deletion strains, locus YML032C, strain rad52, active compounds read low 0.0836 | S. cerevisiae deletion strains, locus YML120C, strain ndi1, active compounds read low 0.0619 | S. cerevisiae deletion strains, locus YML124C, strain tub3, active compounds read low 0.0593 | S. cerevisiae deletion strains, locus YMR058W, strain fet3, active compounds read low 0.0602 | S. cerevisiae deletion strains, locus YMR078C, strain ctf18, active compounds read low 0.0736 | S. cerevisiae deletion strains, locus YMR125W, strain sto1, active compounds read low 0.0779 | S. cerevisiae deletion strains, locus YMR129W, active compounds read low 0.0611 | S. cerevisiae deletion strains, locus YMR205C, strain PFK2, active compounds read low 0.0858 | S. cerevisiae deletion strains, locus YMR223W, strain ubp8, active compounds read low 0.0679 | S. cerevisiae deletion strains, locus YMR231W, strain pep5, active compounds read low 0.0683 | S. cerevisiae deletion strains, locus YMR263W, strain SAP30, active compounds read low 0.0622 | S. cerevisiae deletion strains, locus YMR307W, strain GAS1, active compounds read low 0.119 | S. cerevisiae deletion strains, locus YNL067W, strain RPL9B, active compounds read low 0.0529 | S. cerevisiae deletion strains, locus YNL071W, strain lat1, active compounds read low 0.0614 | S. cerevisiae deletion strains, locus YNL128W, strain TEP1, active compounds read low 0.0633 | S. cerevisiae deletion strains, locus YNL153C, strain GIM3, active compounds read low 0.0495 | S. cerevisiae deletion strains, locus YNL183C, strain NPR1, active compounds read low -0.000716 | S. cerevisiae deletion strains, locus YNL209W, strain ssb2, active compounds read low 0.0586 | S. cerevisiae deletion strains, locus YNL233W, strain BNI4, active compounds read low 0.0544 | S. cerevisiae deletion strains, locus YNL248C, strain rpa49, active compounds read low 0.0785 | S. cerevisiae deletion strains, locus YNL250W, strain rad50, active compounds read low 0.0635 | S. cerevisiae deletion strains, locus YNL271C, strain bni1, active compounds read low 0.0615 | S. cerevisiae deletion strains, locus YNL298W, strain CLA4, active compounds read low 0.0614 | S. cerevisiae deletion strains, locus YNL307C, strain MCK1, active compounds read low 0.0689 | S. cerevisiae deletion strains, locus YNL322C, strain KRE1 (second series), active compounds read low 0.0671 | S. cerevisiae deletion strains, locus YNL322C, strain KRE1, active compounds read low 0.0528 | S. cerevisiae deletion strains, locus YNR049C, strain mso1, active compounds read low 0.0595 | S. cerevisiae deletion strains, locus YNR052C, strain pop2, active compounds read low 0.0629 | S. cerevisiae deletion strains, locus YOL006C, strain TOP1, active compounds read low 0.102 | S. cerevisiae deletion strains, locus YOL147C, strain pex11, active compounds read low 0.058 | S. cerevisiae deletion strains, locus YOR001W, strain rrp6, active compounds read low 0.0684 | S. cerevisiae deletion strains, locus YOR061W, strain CKA2, active compounds read low 0.0465 | S. cerevisiae deletion strains, locus YOR069W, strain VPS5, active compounds read low 0.0482 | S. cerevisiae deletion strains, locus YOR070C, strain gyp1, active compounds read low 0.0606 | S. cerevisiae deletion strains, locus YOR080W, strain dia2, active compounds read low 0.0661 | S. cerevisiae deletion strains, locus YOR083W, strain WHI5, active compounds read low 0.0628 | S. cerevisiae deletion strains, locus YOR106W, strain vam3, active compounds read low 0.0631 | S. cerevisiae deletion strains, locus YOR136W, strain idh2, active compounds read low 0.0713 | S. cerevisiae deletion strains, locus YOR144C, strain elg1, active compounds read low 0.0581 | S. cerevisiae deletion strains, locus YOR184W, strain ser1, active compounds read low 0.073 | S. cerevisiae deletion strains, locus YOR231W, strain MKK1, active compounds read low 0.132 | S. cerevisiae deletion strains, locus YOR265W, strain rbl2, active compounds read low 0.0563 | S. cerevisiae deletion strains, locus YOR270C, strain vph1, active compounds read low 0.0933 | S. cerevisiae deletion strains, locus YOR290C, strain snf2, active compounds read low 0.0699 | S. cerevisiae deletion strains, locus YOR316C, strain cot1, active compounds read low 0.0597 | S. cerevisiae deletion strains, locus YPL051W, strain arl3, active compounds read low 0.063 | S. cerevisiae deletion strains, locus YPL055C, strain LGE1, active compounds read low 0.076 | S. cerevisiae deletion strains, locus YPL078C, strain atp4, active compounds read low 0.0655 | S. cerevisiae deletion strains, locus YPL106C, strain sse1, active compounds read low 0.1 | S. cerevisiae deletion strains, locus YPL240C, strain hsp82, active compounds read low 0.0559 | S. cerevisiae deletion strains, locus YPL241C, strain CIN2, active compounds read low 0.0515 | S. cerevisiae deletion strains, locus YPL256C, strain CLN2, active compounds read low 0.132 | S. cerevisiae deletion strains, locus YPR119W, strain clb2, active compounds read low 0.0616 | S. cerevisiae deletion strains, locus YPR141C, strain kar3, active compounds read low 0.0673 | S. cerevisiae deletion strains, locus YPR163C, strain tif3, active compounds read low 0.0707 | S. cerevisiae deletion strains, locus YPR167C, strain met16, active compounds read low 0.0616 | S. cerevisiae deletion strains, strain wtn01, active compounds read low 0.0633 | S. cerevisiae strains, strain wild type, active compounds read low 0.0493
